UGM FP inh: inhibitors of M. tuberculosis UDP-galactopyranose mutase. purified UGM, fluorescence polarization probe displacement. inhibition, % at 10 µM. 0.06% of 320,000 active. AID 504406; in the data active = inhibition above about 10%, passing the limit was not always enough; inconclusive = no clear call, values can overlap the other calls
GDH-TPI counter: GDH-TPI coupled enzyme inhibition counter-screen. GDH-TPI coupled enzyme counterscreen, NADH absorbance. inhibition, % at 4.8 µM. 1.2% of 360,000 active; in the data active = inhibition above about 30%
FBA Mtb inh: Mtb fructose-bisphosphate aldolase inhibition; 2.3% of 360,000 active; inhibition, % at 1 µM; AID 588726; P9WQA3; purified M. tuberculosis FBA, fluorescence read-out; in the data active = inhibition above about 27%
Target sequence (P9WQA3 whole entry, looked up): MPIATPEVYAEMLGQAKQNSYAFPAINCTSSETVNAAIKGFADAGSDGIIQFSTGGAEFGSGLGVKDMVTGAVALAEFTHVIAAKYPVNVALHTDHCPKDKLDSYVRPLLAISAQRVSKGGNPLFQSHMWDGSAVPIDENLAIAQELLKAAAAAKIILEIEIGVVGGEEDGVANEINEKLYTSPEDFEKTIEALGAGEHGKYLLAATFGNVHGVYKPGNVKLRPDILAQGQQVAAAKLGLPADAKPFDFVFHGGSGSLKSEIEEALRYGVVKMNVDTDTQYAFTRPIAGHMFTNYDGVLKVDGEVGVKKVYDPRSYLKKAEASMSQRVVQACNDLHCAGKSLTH
Mtb betalactam: beta-lactam sensitization of Mtb H37Rv. M. tuberculosis H37Rv growth with meropenem, percent inhibition. inhibition, % at 25 µM. 0.27% of 330,000 active. AID 434955; call rule not given here;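 note: growth measured after seven days incubation then overnight dye step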
Rv3671c inh: inhibitors of M. tuberculosis serine protease Rv3671c. P9WHR9. inhibition, % at 5.96 µM. 0.048% of 320,000 active. AID 2606; in the data active = inhibition above about 38%;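 note: extracellular domain of Rv3671c used as enzyme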
Each line names hits and unclear results; the compound was inactive in the other large screens. The list is not random: actives were taken first. Their share in the collection is about 3.5%.

Cc1cc(C(=O)N/N=C/c2ccc(-c3ccccc3Cl)o2)n[nH]1	GDH-TPI counter 34.5
COc1cc(/C=C2\S/C(=N/S(=O)(=O)Cc3ccccc3)NC2=O)c([N+](=O)[O-])cc1OC	GDH-TPI counter 33
O=C(C1=C[C@H](c2ccccc2)C[C@H](OCc2ccc(CO)cc2)O1)N1CCOCC1	none
Cc1cc(-n2c(=O)c(C#N)cc3c(=O)n4cccc(C)c4nc32)no1	FBA Mtb inh active
CCOCCC(=O)Nc1ccc2c(c1)c(=O)n(C)n2-c1ccccc1F	FBA Mtb inh 181.1 (no result: UGM FP inh, Mtb betalactam, Rv3671c inh)
CCNC(=S)N/N=C(\C)c1cc2ccccc2o1	GDH-TPI counter 47
CC(C)[C@H](NC(=O)NCc1ccc(F)cc1)C(=O)O	none
CCOc1cc(C2Nc3ccccc3NC3=C2C(=O)CC(C)(C)C3)ccc1OC(C)=O (configuration not stated)	GDH-TPI counter 43
CC(C)CCN(C(=O)C1CSC2(C)CCC(=O)N12)c1c(N)n(Cc2ccccc2)c(=O)[nH]c1=O (configuration not stated)	none
Cc1nc2c(=O)n(C)c(=O)[nH]c2n1Cc1ccccc1	none
COc1ccc(-c2cc3ccc(O)cc3oc2=O)cc1	FBA Mtb inh active, Mtb betalactam inconclusive
COc1c(/C=C2\SC(=Nc3ccccc3Cl)NC2=O)cccc1[N+](=O)[O-]	none
CCOC(=O)COc1ccc2c(c1)C(=O)CC(C)(c1cccnc1)O2 (configuration not stated)	FBA Mtb inh 59.3
CC(C)Oc1ccc(/C=C(\C#N)C(=O)NC2CC2)cc1	none
COc1ccccc1C(=O)NCCC(=O)N1CC(C)OC(C)C1 (configuration not stated)	none (no result: UGM FP inh, Mtb betalactam, Rv3671c inh)
Cc1cccc(C)c1NC(=S)N/N=C/c1ccc(C(=O)O)cc1	GDH-TPI counter 45.0
CCN(C(=O)CN1CC(C)OC(C)C1)c1c(N)n(Cc2ccccc2)c(=O)[nH]c1=O (configuration not stated)	none
Fc1ccc(COc2ccc(C(=S)N3CCCC3)cc2)cc1	none
O=c1oc2cc(O)ccc2cc1-c1ccccc1	FBA Mtb inh active
Cc1ccc2[nH]cc(C(=O)NCc3cccs3)c(=O)c2c1	none
O=C(NNC(=O)C1[C@H]2CCCC[C@@H]12)c1ccc(=O)oc1 (some centres not stated)	GDH-TPI counter 39.3
Cc1ccc(S(=O)(=O)N/N=C/c2ccc(O)c(O)c2)cc1[N+](=O)[O-]	GDH-TPI counter 32.9
Cc1ccc(-c2nc(C#N)c(N3CCC(C(N)=O)CC3)o2)cc1	FBA Mtb inh 179
CN(C)CCCN(Cc1ccccc1)C(=S)Nc1ccc(OC(F)F)cc1	FBA Mtb inh 141.5
COc1ccc(/C=C2\SC(=O)N(CC(=O)NC3CCS(=O)(=O)C3)C2=O)cc1 (configuration not stated)	GDH-TPI counter 39
Cn1c2ccccc2c2cc(/C=N/NC(=O)c3ccccc3F)ccc21	GDH-TPI counter 47
O=C(NC12CC3CC(CC(C3)C1)C2)c1ccc(=O)oc1	none
Cc1cccc(C(=O)N2CCN(Cc3nc4sc5c(c4c(=O)[nH]3)CCCC5)CC2)c1	none
Cc1nc2c(C)cccc2cc1C(=O)N/N=C/c1ccc(N(C)C)cc1	GDH-TPI counter 51
Nc1nonc1-n1nnc(C(=O)N/N=C/c2cccs2)c1-c1ccc2c(c1)OCO2	GDH-TPI counter 38.6
C/C(=N\NS(=O)(=O)c1ccc(C)c([N+](=O)[O-])c1)c1cc2ccccc2o1	GDH-TPI counter 40.8
Cc1ccccc1C(=O)Nc1ccc(S(=O)(=O)Nc2onc(C)c2C)cc1	none
COC(=O)c1ccc(C(=O)OC)c(NC(=S)N2CCCC2)c1	none
O=C(O)c1cc(OCc2ccccc2)cc(OCc2ccccc2)c1	none
O=C(Nc1cccc(Cl)c1)C1=CC=CN2CCS(=O)(=O)N=C12	none
Cn1c(=O)n(C)c2cc(/C=N/NC(=O)c3ccc(Cl)cc3)ccc21	GDH-TPI counter 51
COc1cc(OC)c2cc(C(=O)N/N=C/c3ccccc3O)[nH]c2c1	none
CCOC(=O)/C(C#N)=C/Nc1ccccc1OC	GDH-TPI counter 44
O=C1CN(c2nc3nonc3nc2N2CCCCC2)CCN1	GDH-TPI counter 35.4
COC(=O)c1ccc(OS(=O)(=O)N(C)C)cc1	none
COc1ccc2[nH]c(=O)cc(C(=O)O)c2c1	none
COc1ccc(-c2cc(C(=O)NCCc3ccc(S(N)(=O)=O)cc3)c3ccccc3n2)cc1	FBA Mtb inh 67
C1CCCN(c2nc3nonc3nc2N2CCCCCC2)CC1	none
CS(=O)(=O)c1ccc2nc(NC(=O)c3ccc(Cn4cc(Br)cn4)o3)sc2c1	GDH-TPI counter 31
CCOc1ccc(-c2c(C(=O)N/N=C/c3sccc3C)nnn2-c2nonc2N)cc1	none
COc1cc2cc(C(N)=O)c(N)nc2cc1OC	FBA Mtb inh active
CN(C)N1C(=O)/C(=C/c2ccco2)SC1=Nc1ccccc1	GDH-TPI counter 40
CCCc1nnc(NC(=O)C(=O)NCCN(C)C)s1	GDH-TPI counter 31 (no result: UGM FP inh, Mtb betalactam, Rv3671c inh)
CCOP(=O)(OCC)C(NC(=O)c1cc([N+](=O)[O-])cc([N+](=O)[O-])c1)C(F)(F)F (configuration not stated)	none
CCCc1cc(NCC2CCCO2)n2c(nc3ccccc32)c1C#N (configuration not stated)	FBA Mtb inh 192
CC1Oc2ccccc2C=C1/C=N\NC(=O)c1cccnc1 (configuration not stated)	GDH-TPI counter 47.6
O=C(NCCCN1CCOCC1)c1ccc(CSc2ccc(Cl)cc2)cc1	none
CC(=O)Nc1ccc(/C=N/NC(=S)NC(C)C)cc1	GDH-TPI counter 40.4
CC(C)CCCN1C(Nc2ccccc2)=NC[C@@H]1C	none
COc1ccc(-c2nc3c(n2O)CCc2c-3no[n+]2[O-])cc1	GDH-TPI counter 40.5
Cc1onc(-c2ccccc2)c1C(=O)NNC(=S)NC(=O)/C=C/c1cccs1	GDH-TPI counter 63.0
Nc1ccc2nc(-c3cccs3)[nH]c2c1	FBA Mtb inh active
CCCCCCSc1cc(-c2nc3cnccn3c2NCCCC)ccc1OC	none
Cc1ccc2nc(-c3ccc(-c4ccccn4)s3)cn2c1	FBA Mtb inh active
COc1ccc(/C(C)=N/N2C(=O)c3ccccc3NC2c2ccc(O)c(OC)c2)cc1 (configuration not stated)	GDH-TPI counter 35
Nc1c(C(=O)NCc2ccco2)c2nc3ccccc3nc2n1Cc1ccccc1	FBA Mtb inh 112.4
COc1ccc(-c2cc3nc(-c4ccccc4)cc(N4CCN(C(=O)c5ccccc5)CC4)n3n2)cc1	none (no result: UGM FP inh, Mtb betalactam, Rv3671c inh)
CC(C)CC1Nc2ncnc(N3CCCCC3)c2N(Cc2ccc(Br)cc2)C1=O (configuration not stated)	none
CN(C)c1ccc(/C=N/O)cc1	none
